High-throughput results: PubChem, National Center for Advancing Translational Sciences (NCATS)
Pf growth 48h – Primary qHTS for delayed death inhibitors of the malarial parasite plastid, 48 hour incubation | P. falciparum luciferase growth in erythrocytes, 48 h | Potency, µM (titrated, usually from 28.7 µM), actives largely listed as inhibitors | 310,000 compounds, 5.9% hits | AID 504832, 2011; active = well fitted inhibition curve with a large enough effect; inconclusive = small, poorly fitted or top-dose-only effect, or another doubt; inactive = no such curve, though single readings can be large or run the other way
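Here the parasites carry a stable luciferase gene and grow inside erythrocytes in Albumax-based RPMI medium with compound for one erythrocytic cycle. Activity is scored as loss of luminescent signal.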
CHX counter – Cycloheximide Counterscreen for Small Molecule Inhibitors of Shiga Toxin | cell reporter, cycloheximide protein synthesis inhibition counterscreen | 300,000 compounds, 12% hits | max response, %; in the data active = max response mostly above about 13%, no sharp cut-off; inactive = mostly below about 14%; note: read at 38.3 µM for the half of the compounds with a filed dose
Shiga toxin inh – A qHTS for Small Molecule Inhibitors of Shiga Toxin; inhibition, % at 38.7 µM; 290,000 compounds, 9.2% hits; Vero cells, Shiga toxin protein synthesis inhibition reporter; AID 2315, 2010; in the data active = inhibition mostly above about 28%, no sharp cut-off; inactive = mostly below about 43%
NS1 inh – qHTS Assay for Inhibitors of Influenza NS1 Protein Function. 270,000 compounds, 0.4% hits. AID 2326, 2010. Potency, µM (doses to about 46.1 µM); note: actives are rising curves; nearly all actives have a fitted effect of over 50% in size
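OD600 was taken as the measure of yeast growth restored by compound in an NS1-expressing S. cerevisiae strain. Cells had been washed out of glucose medium and diluted 1:100 into galactose -URA medium, pH 6.0.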
SARS PLP yeast – qHTS of Yeast-based Assay for SARS-CoV PLP; 330,000 compounds, 0.19% hits; S. cerevisiae expressing SARS-CoV PLpro, growth rescue; Potency, µM (doses to about 32.9 µM), hits mostly activators; note: nearly all actives have a fitted effect of over 55% in size
Pf growth 96h – Primary qHTS for delayed death inhibitors of the malarial parasite plastid, 96 hour incubation; P. falciparum luciferase reporter growth, 96 h; Potency, µM (titrated, usually from 28.7 µM), usual class: inhibitors; 320,000 compounds, 6.9% hits; active = well fitted inhibition curve with a large enough effect; inconclusive = small, poorly fitted or top-dose-only effect, or another doubt; inactive = no such curve, though single readings can be large or run the other way
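Delayed-death screen, second-generation endpoint: infected erythrocytes, 2% hematocrit, 0.05% parasitemia final; 96 hours at 37 C, 5% CO2; luciferase detection reagent; luminescence decrease equals reduced growth.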
Large screens that a line does not name were inactive; ! = not confirmed by another sample. Hits are enriched below; roughly 21% of the tested compounds scored in any of these assays. Unless noted, calls come from the whole dose curve.

CCOC(=O)c1c(CS(=O)(=O)c2ccccc2)n(C)c2cc(Br)c(O)c(CN(C)C)c12	Pf growth 48h 9.3µM
Cc1ccc(C(=O)Nc2nc(-c3ccccn3)cs2)cc1S(=O)(=O)N1CCOCC1	Pf growth 48h 1.65µM, Pf growth 96h 0.465µM (no result: CHX counter, Shiga toxin inh, NS1 inh)
O=C1CCCC/C=C\C[C@H](CC(=O)N(CCO)Cc2ccccc2)C(=O)N2CCC[C@@H]2CO1	none (no result: Pf growth 48h, CHX counter, Shiga toxin inh, NS1 inh, Pf growth 96h)
O=C(c1ccccc1)c1coc2c1C(=O)c1ccccc1C2=O	Pf growth 48h inconclusive, CHX counter 33, Shiga toxin inh 94 (no result: NS1 inh)
Nc1nc(SCc2ccccc2)[nH]c(=O)c1-c1ccccc1	CHX counter 67, Shiga toxin inh 121
CCOc1ccc(OCC)c(NC(=O)C2CCCN(S(=O)(=O)c3cnc[nH]3)C2)c1 (stereo not drawn)	Pf growth 96h 4.7µM (no result: Pf growth 48h)
CN(Cc1nc(-c2cccs2)no1)CC1COCCO1 (stereo not drawn)	CHX counter 33, Shiga toxin inh 61, Pf growth 96h inconclusive
COc1ccc(OCCNC(=O)/C=C/c2ccccc2)cc1	Pf growth 96h inconclusive (no result: NS1 inh)
O=C(Nn1cnc2ccccc2c1=O)c1ccc(Br)cc1	CHX counter 41, Shiga toxin inh 90, Pf growth 96h inconclusive
Cc1ccc2c(ccc[n+]2CC(=O)c2ccccc2)c1	Pf growth 48h 14.7µM, SARS PLP yeast inconclusive
COc1cc(C(=O)NC2CCN(Cc3ccccc3)CC2)cc(Cl)c1OC	Pf growth 48h inconclusive, Pf growth 96h inconclusive
Cc1ccc(NC(=O)CSc2nccn2Cc2ccco2)c(C)c1	CHX counter 52, Shiga toxin inh 61
Cc1ccc(C(=O)Nc2ccc(Cl)cc2C(F)(F)F)c(Cl)c1	CHX counter 31, Shiga toxin inh 56
CN(Cc1nc(-c2cnccn2)no1)CC(O)c1ccccc1 (stereo not drawn)	Pf growth 96h inconclusive
CCc1cc(=O)oc2cc(C)cc(OCC(=O)N3CCC(C(=O)NC(C)C)(c4ccccc4)CC3)c12	Pf growth 48h 10.4µM, Pf growth 96h 10.4µM
O=C(Cc1ccc([N+](=O)[O-])cc1)c1c(O)cc(O)cc1O	CHX counter 16
c1ccc(CNc2ncnc3c2oc2ccccc23)nc1	CHX counter 23, Shiga toxin inh 59
Cc1ccc(NC(=O)Cc2ccc([N+](=O)[O-])cc2)c(Br)c1	none
C[C@@H](C(=O)Nc1nc2ccccc2s1)N1C(=O)C2CC=CCC2C1=O (stereo partly drawn)	none (no result: NS1 inh)
Clc1ccc(OCc2cnc(Cl)s2)cc1	CHX counter 26
Cc1ccc(CNCc2cc(Cl)ccc2O)cc1	Pf growth 48h 2.9µM, Pf growth 96h 7.4µM (no result: CHX counter, Shiga toxin inh, NS1 inh)
Cc1nc2ccc(NC(=S)NCc3ccccc3)cc2nc1C	CHX counter 27
COc1ccc(/C=N/Nc2ccccn2)c(OC)c1OC	CHX counter 40, Shiga toxin inh 74 (no result: NS1 inh)
Cc1ccc(CNC(=O)c2ccc(F)c(S(=O)(=O)N3CCOCC3)c2)cc1	Pf growth 48h inconclusive (no result: CHX counter, Shiga toxin inh, NS1 inh)
O=S(=O)(c1ccc(F)cc1)N1CCCc2ccccc21	CHX counter 31.4, Pf growth 96h 1.65µM (no result: Shiga toxin inh)
Cc1c(C(=O)N2c3ccccc3Sc3ccccc32)cccc1[N+](=O)[O-]	Pf growth 48h inconclusive, Pf growth 96h inconclusive
Fc1ccc(CSc2nnc(-c3ccco3)o2)cc1	CHX counter 46, Shiga toxin inh 59
CCNC(=O)CSc1nnc(-c2cccs2)o1	none (no result: NS1 inh)
COc1ccc(CCN(C)C(=O)/C=C/c2c(Cl)nc3ccccn23)cc1OC	Pf growth 48h 11.7µM, Pf growth 96h inconclusive (no result: NS1 inh)
CC(C)n1ncc2c(C(=O)NCC(=O)Nc3ccccc3Br)cc(C3CC3)nc21	Pf growth 48h inconclusive, Pf growth 96h inconclusive (no result: CHX counter, Shiga toxin inh, NS1 inh)
CC1CN(C(=O)c2cc3cc([N+](=O)[O-])ccc3s2)CC(C)O1 (stereo not drawn)	none
Cc1ccc2oc(=O)c3cc(C(=O)NCCCN4CCN(C)CC4)sc3c2c1	none
Cc1oc(-c2ccc(Cl)cc2)nc1CS(=O)CC(=O)NCCCN1CCN(Cc2ccccc2)CC1 (stereo not drawn)	Pf growth 48h inconclusive, Pf growth 96h 9.3µM
Cc1ccc(NC(=O)COC(=O)c2ccc(-n3nc(C)cc3C)cc2)c(F)c1	none (no result: Pf growth 48h, CHX counter, Shiga toxin inh, NS1 inh, Pf growth 96h)
CCN1CCN(C(C(=O)NC2CCCC2)c2ccc(Cl)cc2)CC1 (stereo not drawn)	Pf growth 96h 12µM (no result: Pf growth 48h)
CCN(C[C@H]1N[C@@](CC)(C(=O)OC)[C@H]2C(=O)N(Cc3ccccc3)C(=O)[C@@H]12)C(=O)c1ccc(C)cc1	none (no result: Pf growth 48h, CHX counter, Shiga toxin inh, NS1 inh, Pf growth 96h)
COc1ccc(Cl)cc1NC(=O)CN(C)CC(=O)Nc1ccc(Br)cc1	none (no result: NS1 inh)
CC1CCN(c2nc3c(c(=O)[nH]c(=O)n3C)n2CCSc2nc3ccccc3o2)CC1	none
Cn1ccnc1C[C@@](C)(O)c1ccccc1	none (no result: Pf growth 48h, CHX counter, Shiga toxin inh, SARS PLP yeast, Pf growth 96h)
Cc1csc(NC(=O)c2cc[n+]([O-])cc2)n1	none
CCCCn1cc(C(=O)c2cc(Br)ccc2O)cc(C#N)c1=O	Pf growth 48h 1.7µM, Pf growth 96h 2.1µM
COc1ccc(CCC(=O)Nc2ccc(S(=O)(=O)N3CCOCC3)cc2)cc1	none
CCOC(=O)c1cnc2cc(-c3ccc(Cl)cc3)nn2c1N	CHX counter 27
O=c1cc(O)c2ccccc2n1Cc1ccccc1F	none (no result: NS1 inh)
CN1C(=O)C(CC(=O)Nc2ccc(F)cc2)N(Cc2cccs2)C1=S (stereo not drawn)	Pf growth 48h inconclusive, Pf growth 96h inconclusive
C(=N\Nc1nncc2ccccc12)/c1ccccc1	CHX counter 50, Shiga toxin inh 73
CC1(C)CCCN(Cc2c(O)ccc3c(=O)c(-c4nc5ccccc5s4)c(N)oc23)C1	Pf growth 48h inconclusive, CHX counter 32.9, Shiga toxin inh 77.0, Pf growth 96h inconclusive
CC(C)(C)n1ncc2c(=O)n(CC(=O)N3CCCC3)cnc21	none (no result: NS1 inh)
CC(=O)Oc1c(-c2ccc(Br)o2)oc2ccccc2c1=O	Pf growth 48h inconclusive, CHX counter 12.8
Cc1ccc(CNC(=O)CN(C(=O)N2CCN(C)CC2)S(=O)(=O)c2ccc(C)cc2)cc1	none (no result: CHX counter, Shiga toxin inh, NS1 inh)
COc1ccc(C(=O)C2CCN(C(=O)Nc3ccccc3C)CC2)cc1	Pf growth 96h inconclusive
CC1CCCC(N2CCN(S(=O)(=O)c3ccccc3)CC2)C1 (stereo not drawn)	Pf growth 96h inconclusive
COc1ccc(N(CCC#N)C(=O)/C(C#N)=C/c2cccs2)cc1	Pf growth 48h inconclusive (no result: NS1 inh)
CCOC(=O)C1CCCN(C2=NC(=O)/C(=C/c3ccc(N(C)C)cc3)S2)C1 (stereo not drawn)	Pf growth 48h 6.57µM, CHX counter 25.7, Shiga toxin inh 33.4
COc1ccccc1NC(=O)C1CCCN(c2cnccn2)C1 (stereo not drawn)	none
Cn1cc(NC(=O)c2cc(NC(=O)c3cc(NC=O)cn3C)cn2C)cc1C(=O)NCCC(=N)N	Pf growth 48h 3.4µM!, Pf growth 96h inconclusive
